# Compound activity from PubChem BioAssay.
# FLuc counter = inhibits or activates purified firefly luciferase, miR-21 counter-screen; P08659; purified FLuc, Km substrates, luminescence inhibition; Potency, µM (highest dose often 57.5 µM), inactives show at the top dose activity change, negative = inhibition, hits mostly inhibitors; 360,000 compounds, 6.9% hits; AID 588342;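 also: plate controls were vehicle for no effect and reference inhibitor for full effect; nearly all actives have a fitted effect of over 55% in size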
# Target sequence (P08659 whole entry, looked up): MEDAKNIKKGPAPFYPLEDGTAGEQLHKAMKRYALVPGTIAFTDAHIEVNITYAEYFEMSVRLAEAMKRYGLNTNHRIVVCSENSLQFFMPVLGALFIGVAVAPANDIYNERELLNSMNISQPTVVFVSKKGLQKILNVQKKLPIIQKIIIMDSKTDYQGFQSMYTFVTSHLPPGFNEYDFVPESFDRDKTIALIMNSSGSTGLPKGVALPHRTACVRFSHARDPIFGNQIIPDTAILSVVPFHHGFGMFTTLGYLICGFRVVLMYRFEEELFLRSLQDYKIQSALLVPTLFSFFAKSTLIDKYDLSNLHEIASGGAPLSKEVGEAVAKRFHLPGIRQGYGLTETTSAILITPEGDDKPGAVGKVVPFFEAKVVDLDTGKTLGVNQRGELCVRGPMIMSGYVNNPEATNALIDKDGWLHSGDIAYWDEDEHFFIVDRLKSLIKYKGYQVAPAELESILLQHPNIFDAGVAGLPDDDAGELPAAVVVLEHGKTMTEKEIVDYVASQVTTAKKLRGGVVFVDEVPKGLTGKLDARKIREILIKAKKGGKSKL
#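 Purified P. pyralis luciferase, 10 nM final, with Km-level 10 uM D-luciferin and 10 uM ATP in 50 mM Tris acetate pH 7.5, 10 mM Mg acetate, 0.01% Tween-20, 0.05% BSA; 6-point qHTS titration about 60 µM downward; luminescence read.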
# SMN2 splice up = enhancers of SMN2 splice variant expression; Potency, µM (top dose mostly 46.1 µM), without a hit: at the top dose activity change, positive = activation, hits mostly activators; AID 1458; 210,000 compounds, 2.8% hits; HEK293 SMN2-luciferase splicing reporter, luminescence, 30-36 h; also: % of control where 0% means no effect; nearly all actives have a fitted effect of over 55% in size
#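 HEK293 cells carry an SMN2 minigene-luciferase reporter in which exon 7 inclusion puts luciferase in frame. Cells were seeded at 2000 cells/well, attached for 10-12 hours, then exposed to compounds for 30-36 hours at 37C before ONE-Glo luminescence.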
# ELG1 repair inh = inhibitors of ELG1-dependent DNA repair in HEK293T cells. HEK293T ELG1-luciferase reporter, luminescence, 16 h; DNA damage induced by 5-fluorouridine. Potency, µM (top dose mostly 46.1 µM), for inactives: at the top dose activity change, negative = inhibition, usual class: inhibitors. 330,000 compounds, 2.3% hits; also: % is scaled to controls: 0 for no effect and ±100 for the full control effect; nearly all actives have a fitted effect of over 55% in size
#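 Overnight (16 hr) co-exposure of 2,000 cells/well to 5-fluorouridine and compound at 37 °C preceded detection. Luciferase was quantified via ONE-Glo luminescence; loss of signal denotes inhibition.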
# NPC1 prom act = activators of NPC1 promoter. Potency, µM (doses to about 9.22 µM), for the others: at the top dose activation, usual class: activators. Huh7 NPC1 promoter luciferase reporter, 24 h. 320,000 compounds, 2.4% hits; also: % of control where 0% means no effect; nearly all actives have a fitted effect of over 60% in size
#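 In 1536-well qHTS, Huh7 cells harboring an NPC1 promoter–luciferase construct received compound for 24 h; activation was quantified by luminescence following luciferase reagent addition.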
# Rab9 prom act = Rab9 promoter activation. AID 485297. Potency, µM (top dose mostly 9.22 µM), for inactives: at the highest dose activation, negative = inhibition, hits mostly activators. Huh7 Rab9 promoter-luciferase reporter, luminescence, 24 h. 320,000 compounds, 2.8% hits; also: % of control where 0% means no effect; nearly all actives have a fitted effect of over 60% in size
#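 Promoter activation is measured as luciferase luminescence in Huh7 cells stably transfected with a Rab9 promoter–luciferase construct, following 24 h compound exposure at 37 °C and 10 min reagent incubation at ambient temperature.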
# ELG1 genotoxic = genotoxicity induction in ELG1-luciferase HEK293T cells; 330,000 compounds, 1.3% hits; HEK293T ELG1-luciferase reporter, luminescence, 16 h; AID 504466; Potency, µM (titrated, usually from 46 µM), inactives show at the top dose activity change, positive = activation, most hits filed as activators; also: % of control where 0% means no effect; nearly all actives have a fitted effect of over 60% in size
#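 HEK293T cells expressing luciferase-tagged ELG1 were treated with compound or DMSO for 16 hr at 37°C. Luciferase activity was then read after 30 min with ONE-Glo at room temperature; rising signal flags genetic stress.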
# The depositor's hits bear a star; ? = inconclusive; nt = no result shown; [ ] = remark or other dose. Shown are actives, neighbours in structure and some others; about 9.3% of the full set was active somewhere. Calls follow the shape of the dose curve; as a rule, active = well fitted curve in the direction sought with a large enough effect; inconclusive = small, poorly fitted or top-dose-only effect, or another doubt; inactive = no such curve, though single readings can be large; an effect the other way counts as inactive or inconclusive. Potency is read from the fitted curve at half-maximal effect.
SMILES,FLuc counter,SMN2 splice up,ELG1 repair inh,NPC1 prom act,Rab9 prom act,ELG1 genotoxic
Cc1ccc(-c2noc(COc3ccccc3C)n2)cc1,21µM*,19%,?,18%,23%,?
C/C(=N\Nc1nc(-c2ccccc2)cs1)c1cccs1,0.85µM*,2.8µM*,?,3.5µM*,2µM*,?
COc1ccccc1N(C(=O)c1ccco1)C(C(=O)NC1CCCCC1)c1cc(OC)c(OC)c(OC)c1 (centres undefined),3%,nt,-8%,1%,0%,-16%
COC(=O)c1ccc(-c2sc3nc(N4CCOCC4)c4c(c3c2N)CC(C)(C)OC4)o1,-2%,32µM*,5.2µM*,1%,0%,1%
Cc1ccc(C(=O)/C=C/NCc2ccc(F)cc2)cc1,17µM*,29%,?,-3%,5%,10%
c1ccc(-c2noc(COc3ccc4c(c3)OCO4)n2)cc1,2.1µM*,14µM*,?,4µM*,2.8µM*,9.2µM*
CC(C)(C)OC(=O)N1CCN(c2ccc(NC(=O)c3ccco3)cc2)CC1,-4%,nt,?,4%,14%,-8%
Cc1c(C(=O)Nc2nc3ccccc3[nH]2)cccc1[N+](=O)[O-],15µM*,20µM*,?,19%,?,14%
Cc1ccc2c(c1)N(CC(=O)NCCCN1CCOCC1)C(=O)C(C(C)C)O2 (centres undefined),2%,nt,11%,-2%,-1%,0%
COc1ccc2[nH]c3c(c2c1)CCN1C(=O)C(CC(=O)NCc2ccco2)C[C@H](C(=O)N(C(C)C)C(C)C)[C@@]31C (some centres undefined),nt,nt,-1%,nt,nt,0%
COc1ccc(-c2csc(NCc3ccco3)n2)cc1C,?,32µM*,?,3.2µM*,4µM*,?
O=C(O)c1cc(NC(=O)c2ccc3c(c2)C(=O)N(Cc2ccccc2)C3=O)cc(C(=O)O)c1,-1%,nt,-11%,2%,-4%,-13%
Cc1cc(C(=O)COC(=O)c2ccc[nH]c2=O)c(C)n1-c1ccccc1F,1.5µM*,nt,?,0.32µM*,0.4µM*,?
COc1ccccc1N1CCN(C(=O)c2cc3ccc4ccc(C)[nH]c4c3n2)CC1,-14%,nt,nt,nt,nt,nt
CCOC(=O)c1ccc2nc(Nc3nc4ccc(F)cc4s3)sc2c1,?,-61%,?,-31%,-39%,-10%
COc1cc(C(C)=O)ccc1OCC(O)CN1CCN(c2cc(C)cc(C)c2)CC1 (centres undefined),2%,nt,13µM*,-4%,-6%,-8%
OCCCNc1nc(-c2ccccc2)nc2c1oc1ccccc12,?,nt,23µM*,2%,-2%,-7%
CCN(CC)c1ccc(O)c(C=Nc2ccc(C)c(C)c2)c1,3.4µM*,5%,7%,26%,?,?
Cc1ccc(S(=O)(=O)N(C)c2ccccc2C(=O)Nc2ccc3c(c2)OCCO3)cc1,-15%,nt,?,1%,1%,0%
NS(=O)(=O)c1ccc(CCN=C(NS(=O)(=O)c2cccs2)c2ccccc2)cc1,2%,16%,2%,-1%,-4%,2%
CC(C)OC(=O)Nc1ccc2c(c1)N(C(=O)N1CCN(C)CC1)c1ccccc1CC2,6µM*,nt,?,?,?,?
COc1cc(C#N)ccc1OC(=O)Cc1cc(OC)c(OC)c(OC)c1,-1%,nt,1%,-4%,-4%,1%
COc1cccc(/C=N/n2cnc3ccccc32)c1OC,4.8µM*,?,?,2.5µM*,2.2µM*,2.6µM*
O=C1CSC(c2cn(-c3ccccc3)nc2-c2cc3ccccc3oc2=O)N1Cc1ccco1 (centres undefined),-1%,-1%,16µM*,-1%,-3%,-2%
Cc1ccc(NS(=O)(=O)c2ccc3nc(-c4ccccc4)[nH]c3c2)cc1Cl,?,-44%,nt,nt,nt,nt
SMILES,FLuc counter,SMN2 splice up,ELG1 repair inh,NPC1 prom act,Rab9 prom act,ELG1 genotoxic
CC1CCc2c(sc(/N=C/c3ccco3)c2C(N)=O)C1 (centres undefined),5.4µM*,nt,?,?,28%,?
Cc1ccc(-c2noc(CNC(=O)c3ccccc3)n2)cc1,-9%,-7%,nt,nt,nt,nt
CCc1ccc2oc(-c3cccc(N)c3)nc2c1,0.24µM*,6.3µM*,?,0.56µM*,1.6µM*,?
Cc1ccc(Nc2ncccc2C(=O)O)cc1C,17µM*,19%,?,?,?,?
N/C(=N/O)c1ccccc1N1CCC(Cc2ccccc2)CC1,6%,-93%,15µM*,-3%,-6%,-11%
C=CCN(C(=O)c1oc2c(Cl)cc(C)cc2c1C)C1CCS(=O)(=O)C1 (centres undefined),11µM*,nt,?,3.5µM*,3.5µM*,?
O=C1NC(=Nc2ccc(Cl)cc2)/C(=C/c2ccco2)S1,-13%,?,7%,-2%,-2%,10%
CCOC(=O)c1ccc(NC(=O)CSc2nc3ccccc3c(=O)n2CCNC(C)=O)cc1,1%,nt,nt,nt,nt,nt
C=CCn1c(=O)[nH]c2cc(C(=O)N3CCN(c4ccc(C(C)=O)cc4)CC3)ccc2c1=O,0%,-34%,18µM*,1%,-10%,-4%
CCC12CN3CC(C)(CN(C1)C3c1c(C)[nH]c3ccccc13)C2=O (centres undefined),4%,2%,nt,nt,nt,nt
CCOc1ccccc1-c1nc(-c2ccncc2)no1,-19%,-5%,nt,nt,nt,nt
COc1cc(/C=C2/SC(=S)N(C)C2=O)ccc1OC(=O)c1ccco1,-15%,13%,?,13%,-11%,10%
CCN(CC)C(=O)c1sc(NC(=O)c2cccc([N+](=O)[O-])c2)c(C#N)c1C,24µM*,-95%,-18%,1%,2%,-9%
CCCN(CC(=O)Nc1ccccc1C)C(=O)c1ccc2c(c1)S(=O)(=O)N=C1CCCCCN12,-1%,nt,17%,-2%,7%,1%
COc1ccc(C(=O)Cn2nnc(-c3ccccc3NC(=O)C(F)(F)F)n2)cc1,3%,?,8%,0%,10%,1%
Cc1ccc(NC(=S)N/N=C/c2c(C)[nH]c3ccccc23)cc1,19µM*,-27%,3%,0%,-1%,1%
COc1ccc(-c2ccc(-c3nnn(CC(=O)N4CCOCC4)n3)cc2)cc1,0.38µM*,?,?,3.2µM*,2.8µM*,?
COc1ccccc1-c1nc(S(=O)(=O)c2ccccc2)c(N2CCC(C)CC2)o1,5%,5%,nt,nt,nt,nt
O=C(COC(=O)C12CC3CC(CC(C3)C1)C2)NCCCc1ccccc1,3%,?,2%,-6%,-1%,1%
CNC(=S)NNC(=O)c1cc(C(C)(C)C)nn1Cc1ccc(F)cc1,-2%,nt,14%,-7%,-6%,0%
CCCCc1nnc(NC(=O)C2=COCCO2)s1,17µM*,nt,?,2.5µM*,4.5µM*,15µM*
CC(C)(C)S(=O)(=O)c1cnc2c(-c3ccsc3)cnn2c1N,-9%,?,?,?,?,9%
